# Screening results deposited in PubChem BioAssay by The Scripps Research Institute Molecular Screening Center.
# This is a sample that favours compounds with a hit; in the whole collection about 1.3% have one here.
# PKA-R2B act – activators of PKA-R2B holoenzyme, primary screen, biochemical, fluorescence polarization, Cy5-IP20, human; PKA-R2B holoenzyme dissociation; R2B truncated from residue 108, S112A mutant; 0% DMSO only, 100% 113 µM cGMP; activation, % at 11.4 µM; actives 0.079% (n = 340,000); cAMP-dependent protein kinase catalytic subunit beta (Homo sapiens) + cAMP-dependent …;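 active means activation above a cutoff set at the mean over all compounds plus 3 SD, cut at about 18% in these data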;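 further: higher means more holoenzyme dissociation and a rise in polarization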
# Rin1 Abl inh – inhibitors of Rin1-Abl protein binding, primary screen, biochemical, TR-FRET. AID 588664, 2011. actives 0.4% (n = 360,000). inhibition, % at 7.35 µM; in the data active means inhibition above about 5%, passing the limit was not always enough
# PKA-R1A act – activators of PKA-R1A holoenzyme, primary screen, biochemical, fluorescence polarization, Cy5-IP20, bovine R1A, mouse PKAc | cAMP-dependent protein kinase type I-alpha regulatory subunit (Bos taurus) + … | actives 0.083% (n = 340,000) | PKA-R1A dissociation; scaled: DMSO 0%, 113 µM cGMP 100% | activation, % at 11.4 µM;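 active means percent activation above the mean of all tested compounds plus 3 SD, cut at about 19% in these data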;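 further: higher means more PKAc released from R1A so a rise in polarization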
# E coli Lon inh – inhibitors of E. coli Lon protease, primary screen, biochemical, fluorescence polarization. P0A9M0. purified E. coli Lon protease. inhibition, % at 7.94 µM. actives 0.42% (n = 360,000). AID 602123, 2011; in the data active means inhibition above about 13%, passing the limit was not always enough;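 further: 0% = enzyme with probe and DMSO and 100% = no enzyme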
# IDE cell inh – human IDE inhibitors in live cells, primary screen, fluorescence polarization, HEK cells, FAbetaB substrate | Insulin-degrading enzyme (Homo sapiens), P14735 | FAbetaB cleavage | inhibition, % at 5.59 µM | actives 0.41% (n = 320,000) | AID 434962, 2010;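 active means percent inhibition above the average of all tested compounds plus 3 SD, set per screening campaign, cut at about 16% in these data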;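 further: IDE supplied by intact live HEK cells; FP after avidin binding of uncleaved biotin substrate so inhibition keeps polarization high; 0% = DMSO wells and 100% = 60 µM reference IDE inhibitor Ii1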
# IDE cell activ – human IDE activators in live cells, primary screen, fluorescence polarization, HEK cells, FAbeta-B substrate; Insulin-degrading enzyme (Homo sapiens), P14735; actives 0.073% (n = 340,000); AID 493087, 2011; FAbeta-B cleavage; 0% vehicle, 100% cell-free pure enzyme wells; activation, % at 5.96 µM;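 active means activation above the mean of all tested compounds plus 3 SD, set per screening campaign, cut at about 17% in these data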
# Rin1 Abl conf – Rin1-Abl binding inhibitor retest, confirmation, biochemical, TR-FRET; shares compounds with Rin1 Abl inh; purified proteins; inhibition, % at 7.35 µM; actives 49% (n = 1,300)
# GFP quencher – GFP fluorescence inhibitors and quenchers, artefact control for Rin1-Abl interaction inhibitor project, biochemical; actives 8.5% (n = 1,300); shares compounds with Rin1 Abl inh; inhibitors/quenchers counterscreen; inhibition, % at 6.75 µM;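 further: ABL1-eGFP fusion protein alone without its partner RIN1-SBP; 0% = protein with vehicle and 100% = wells lacking protein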
# GFP quench dose – GFP fluorescence inhibitors and quenchers, dose response, artefact control for Rin1-Abl interaction inhibitor project, biochemical; IC50, µM; 230 tested, under 10 active; AID 602182, 2012; shares compounds with Rin1 Abl inh; GFP fluorescence interference/quenching counterscreen; call rule not given here;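 further: ABL1-eGFP fusion protein alone without its RIN1 binding partner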
# Numbers without * were called inactive; . = no result given. Unless noted, no stated cut-off is given here; in the data, active means inhibition above about 6.5%; inactive means the rest.
SMILES,PKA-R2B act,Rin1 Abl inh,PKA-R1A act,E coli Lon inh,IDE cell inh,IDE cell activ,Rin1 Abl conf,GFP quencher,others
O=C(CN(Cc1ccco1)C(=O)c1ccccc1F)Nc1ccccc1C(F)(F)F,-6.4,1.3,-6.3,6.6,-4.5,2.4,.,.,
CC(C)c1nc2oc3c(NCC4CCCO4)ncnc3c2c2c1COC(C)(C)C2 (stereo unspecified),1.7,0.0,0.8,0.7,.,0.9,.,.,
O=c1c2ccccc2ncn1Cc1ccc(Cl)c(Cl)c1,10.3,6.3*,-6.5,1.5,-0.6,0.2,0.9,-1.6,
COC(=O)c1ccc(-c2ccc(/C=N/N3C(=O)C4C5C=CC(C6CC56)C4C3=O)o2)cc1 (stereo unspecified),5.2,-0.7,-7.8,1.5,10.7,4.6,.,.,
COc1ccc(-n2nnc3c(=O)n(CC(=O)N4CCCC4)cnc32)cc1,9.1,5.0*,-4.6,3.3,0.1,0.9,-1.5,0.1,
CN1CCN(C(=O)CSc2nc(-c3ccncc3)ccc2C#N)CC1,4.5,10.4*,-4.2,-1.6,4.7,1.6,17.2*,2.9,GFP quench dose=>67.5
O=c1cc(SCc2ccccc2)nc[nH]1,-0.7,88.8*,4.1,-6.5,.,-14.8,98.4*,1.1,GFP quench dose=>67.6
O=C(C1CCC(C(=O)N2CCCCC2)CC1)N1CCCCC1 (stereo unspecified),2.4,6.2*,-14.4,2.2,-1.6,0.8,-0.7,-1.3,
CCOc1ccc(/C=C2/SC(=S)N(C(C(=O)O)c3ccccc3)C2=O)cc1OCC (stereo unspecified),9.2,1.8,-1.7,-8.1,.,3.6,.,.,
COc1ccc(CNC(=O)CCSCc2cccc(Cl)c2)c(OC)c1,10.9,5.2*,-6.9,-0.6,0.0,1.9,-1.5,1.8,
CC(C)[C@H](NC(=O)c1ccccc1)C(=O)Nc1cccc(S(=O)(=O)N2CCOCC2)c1,7.7,-5.0,-2.6,-8.2,-1.3,-1.0,.,.,
O=C(CSC1=NNC(c2ccccn2)S1)Nc1ccccc1 (stereo unspecified),4.6,6.5*,-2.7,6.6,24.9*,-3.3,-5.6,2.5,
COc1ccc(C(=O)C2CCCN(Cc3cnc(N4CCOCC4)s3)C2)c(OC)c1 (stereo unspecified),-14.1,3.0,-4.9,-7.8,4.8,4.5,.,.,
Cc1c(C(=O)N2CCCCCC2)oc2ccccc12,8.0,6.6*,0.1,1.0,-1.1,6.2,0.8,-1.1,
COCCNC(=O)c1cc(-c2ccccn2)nc2ccc(S(=O)(=O)N3CCC(C)CC3)cc12,1.4,17.0*,-3.6,2.9,-1.1,0.7,-2.0,-1.1,
COc1ccc2cnn(CCOc3ccccc3)c(=O)c2c1OC,-8.2,14.1*,2.4,-10.9,-5.7,1.7,-0.9,1.1,
O=c1cc(-c2ccc(O)cc2)oc2c(O)c(O)c(O)c(O)c12,-7.1,36.9*,-4.7,-13.0,5.3,-1.2,48.2*,21.6*,
CN(C(=O)c1ccc(NC(=O)Cc2ccc(NC(=O)C3CCN(C(=O)C4CCCC4)CC3)cc2)cc1)C1CC1,-6.5,78.2*,7.3,-4.0,0.4,3.7,84.5*,-0.7,
CN(Cc1cnccn1)C(=O)C1CCC(=O)N(CCc2ccccc2)C1 (stereo unspecified),-2.9,24.8*,10.8,0.4,4.7,-0.6,29.4*,1.3,GFP quench dose=>67.5
Cc1ccc(S(=O)(=O)Nc2nc3ccccc3nc2NCc2ccco2)cc1C,-2.8,-0.7,-6.2,-5.8,0.3,6.9,.,.,
CCS(=O)(=O)c1ccc(N=Nc2ccc(O)c3ncccc23)c(OC)c1,1.2,6.9,-0.6,2.5,.,6.0,.,.,
CN(C(=O)c1ccc(NC(=O)Cc2cccc(NC(=O)C3CCN(C(=O)C4CCCC4)CC3)c2)cc1)C1CC1,-6.3,20.2*,-4.0,-2.8,.,1.0,28.0*,0.1,GFP quench dose=>67.5
C[C@H](CO)N1C[C@H](C)[C@@H](CN(C)Cc2ccc(-c3ccccc3)cc2)Oc2c(NS(=O)(=O)c3ccc(F)cc3)cccc2C1=O,-4.1,9.1*,-1.3,-6.7,1.5,2.8,9.2*,-1.3,
CC1(C(=O)NCc2ccc(C(F)(F)F)cc2)CCN1Cc1cc2ccccc2o1 (stereo unspecified),.,9.0*,.,4.6,.,.,-2.2,0.6,
Oc1ccc(Nc2nc(-c3ccccc3O)nc3ccccc23)cc1,-5.3,-2.0,-3.3,1.6,.,3.1,.,.,
SMILES,PKA-R2B act,Rin1 Abl inh,PKA-R1A act,E coli Lon inh,IDE cell inh,IDE cell activ,Rin1 Abl conf,GFP quencher,others
CC(C)c1csc(CN2CCC(C(=O)Nc3cccc(-c4ccco4)c3)CC2)n1,2.8,-1.9,-7.2,-102.2,.,.,.,.,
CCOc1ccc2nc(NC(=O)CSc3nc4c(c(=O)n(C)c(=O)n4C)n3C(C)C)sc2c1,6.1,2.1,4.8,-8.8,-3.3,-1.5,.,.,
C[C@H](CO)N1C[C@H](C)[C@@H](CN(C)Cc2ccccc2)Oc2c(NC(=O)c3ccncc3)cccc2C1=O,-1.4,1.0,-3.8,-10.2,2.4,-2.4,.,.,
COCCN=c1scc(-c2cccs2)n1/N=C/c1ccc(O)c(O)c1O,-0.6,13.0*,-1.6,8.1,3.0,-12.4,10.8*,10.4*,
CCCn1c2ccccc2c2nnc(SCC(=O)Nc3nnc(CC(=O)OCC)s3)nc21,-9.6,-8.7,-5.2,-9.0,0.1,4.6,.,.,
Cn1c(CCC(=O)Nc2ccc(N3CCOCC3)cc2)nc(=O)c2ccccc21,2.5,9.6*,-18.4,-3.7,1.8,3.5,-3.8,-0.6,
